Assay [1] can be described thus: NCI Yeast Anticancer Drug Screen. Data for the rad50 strain (AID 155).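 Further: 0% = growth of vehicle-only cultures of the same strain.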 To be noted: S. cerevisiae rad50 strain growth inhibition; at 50.0 µM; hits give high values. Summed up: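 Yeast carrying a defined DNA repair defect were exposed to test compounds, and growth was compared with vehicle-treated controls to give percent inhibition.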
Assay [2] in a line: NCI Yeast Anticancer Drug Screen. Data for the mec2-1 strain (AID 157). To be noted: S. cerevisiae mec2-1 strain, at 50.0 µM, hits give high values. Summed up:
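Using mec2-1 yeast: add compound, measure growth, express inhibition versus vehicle-treated cultures.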

Assay [3] in a line: NCI Yeast Anticancer Drug Screen. Data for the sgs1 mgt1 strain (AID 161).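 Further: 0% = growth of cultures given vehicle only.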 To be noted: S. cerevisiae sgs1 mgt1 strain, at 50.0 µM, hits give high values. Summed up:
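Yeast cells carrying a defined DNA-repair defect were exposed to test compounds. Growth inhibition was measured relative to vehicle-treated controls.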

Assay [4] is described as follows: NCI Yeast Anticancer Drug Screen. Data for the cln2 rad14 strain (AID 165).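 Further: 0% = growth equal to vehicle treated cultures.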 The note with it: S. cerevisiae cln2 rad14 strain, at 50.0 µM, hits give high values. Summed up:
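Yeast strain cln2 rad14, bearing defects in cell cycle control and DNA repair, serves as the test system; values reflect growth inhibition compared with vehicle.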

Assay [5] is described as follows: NCI Yeast Anticancer Drug Screen. Data for the bub3 strain (AID 167). To be noted: S. cerevisiae bub3 mutant strain, at 50.0 µM, hits give high values. An outline of the steps:
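Compounds were applied to a genetically altered yeast strain carrying a cell-cycle control defect. Growth inhibition was scored against vehicle-treated controls.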

A short description of assay [6]: NCI Yeast Anticancer Drug Screen. Data for the mlh1 rad18 strain (AID 175). The note with it: S. cerevisiae mlh1 rad18 strain growth inhibition; at 50.0 µM; hits give high values. An outline of the steps: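 Steps: expose repair-defective yeast to compound; measure growth; express inhibition against vehicle-treated controls.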

This is part of a sample that, as a whole, favours compounds with a hit. Of some 79,000 tested, about 15% had one in any assay. Unmarked numbers belong to inactive results. Active and inactive are the calls of the source. No stated cut-off is given here; in the data, active means growth inhibition above about 70%; inactive means the rest.

Regarding `CN1CCN(CCNNCCN2CCCC(O)C2)CC1` (stereo not given), the growth inhibition in assay [1] was 3.2%; in assay [2], -1.65%; in assay [3], -5.15%; in assay [4] it was -6.05%; in assay [5], -7.25%; in assay [6] it was 10.7%.

As to `NC(=O)N1CCc2ccccc2C1c1ccccc1` (stereo not given), the growth inhibition in assay [1] is -2.95%; in assay [2] it was -12.7%; in assay [3], -7.55%; in assay [4], -14.4%; in assay [5], 9.25%; in assay [6], -21.4%.

Regarding `N#Cc1ccccc1N=Nc1nc(N)c(C(N)=O)[nH]1`, the growth inhibition in assay [1] is 22.2%; in assay [2], 13.7%; in assay [3] it was 11.2%; in assay [4], -5.05%; in assay [5], 4.7%; in assay [6], 10.2%.

In the case of `NC(=O)C(Cc1ccc(O)cc1)NC(=O)c1ccccc1` (stereo not given), the growth inhibition in assay [1] was -8.8%; in assay [2] it was -16.6%; in assay [3], -0.1%; in assay [4], 1.85%; in assay [5], 22.1%; in assay [6] it was -14.2%.

For `CCN(CC)C(=O)C(C)n1cc(C)c(=O)[nH]c1=O` (stereo not given), the growth inhibition in assay [1] was -32.2%; in assay [2] it was -39.2%; in assay [3], -19.9%; in assay [4] it was 5.35%; in assay [5], -2.55%; in assay [6] it was -3.85%.

On to `O=c1c2nn3c(=O)n(-c4ccccc4)c(=O)c3nn2c(=O)n1-c1ccccc1`, for which the growth inhibition in assay [1] was -33%; in assay [2], -10.6%; in assay [3] it was -14.8%; in assay [4] it was -5.8%; in assay [5] it was -24.7%; in assay [6], -3.05%.

With `CN(C)C=N[C@@H](C(=O)O)c1ccccc1`, the growth inhibition in assay [1] is -8.85%; in assay [2] it was -19.1%; in assay [3] it was -11.4%; in assay [4], 8.8%; in assay [5], -4.95%; in assay [6] it was 9.8%.

For the compound `CC1(O)C(O)C(O)C1(O)CO` (stereo not given) (tested in a mixture with another compound), the growth inhibition in assay [1] is 6.55%; in assay [2], -3.35%; in assay [3], 9.9%; in assay [4], -1.85%; in assay [5], -2.4%; in assay [6] it was -4.9%.

Consider `CCCCCCCCn1c(N)c(C#N)cnc1=S`, for which the growth inhibition in assay [1] is -27.9%; in assay [2], 9.65%; in assay [3], -3.45%; in assay [4], -20.2%; in assay [5], 12%; in assay [6], 1.2%.

In the case of `Oc1ccc(N=Cc2ccc3ccccc3n2)cc1`, the growth inhibition in assay [1] is 36%; in assay [2], 1.55%; in assay [3] it was 19.1%; in assay [4] it was 10.3%; in assay [5], -19.8%; in assay [6] it was 4.2%.

With `O=c1[nH]cc(F)c(=O)n1-c1ccco1`, the growth inhibition in assay [1] is 42.6%; in assay [2], 67.5%; in assay [3] it was 79.8% (active); in assay [4], -0.55%; in assay [5], 52.2%; in assay [6], 34.9%.

With `Cc1ccc(S(=O)(=O)c2cc3ccccc3oc2=O)cc1`, the growth inhibition in assay [1] is -1.25%; in assay [2], 1%; in assay [3], -8.2%; in assay [4] it was -40%; in assay [5], -11.2%; in assay [6], -9.65%.

Take `O=C1NC(N2CCCCC2)=N/C1=C\c1ccccc1O`: the growth inhibition in assay [1] was 5%; in assay [2], -25.3%; in assay [3] it was -2.85%; in assay [4], 15.1%; in assay [5], 5.5%; in assay [6] it was 89.7% (active).

With `CCOc1ccccc1NC(=O)CC1SC(=Nc2ccc([N+](=O)[O-])cc2)NC1=O` (stereo not given), the growth inhibition in assay [1] is 24.6%; in assay [2], 20.9%; in assay [3], 10.3%; in assay [4], 10.9%; in assay [5], -13.3%; in assay [6], -12.8%.

For the compound `O=c1/c(=C/c2ccccc2F)sc2nc3ccccc3n12`, the growth inhibition in assay [1] is -2.85%; in assay [2], -11.3%; in assay [3], 12.2%; in assay [4], 29%; in assay [5], 21.1%; in assay [6] it was 12.3%.

As for `CCCC(C)c1ccc(OCc2ccc(C)cc2)cc1` (stereo not given), the growth inhibition in assay [1] was 1.6%; in assay [2], -4.25%; in assay [3] it was -18.1%; in assay [4] it was 13.8%; in assay [5], -1.05%; in assay [6], -4.9%.

In the case of `CCN(CC)Cc1cc(Nc2c3ccc([N+](=O)[O-])cc3nc3ccc(OC)cc23)ccc1O`, the growth inhibition in assay [1] was 83.3% (active); in assay [2] it was 60.4%; in assay [3] it was 56%; in assay [4], 54.5%; in assay [5] it was 53.9%; in assay [6] it was 65.3%.

For the compound `O=C(N/N=C\c1c[nH]c2ccccc12)N/N=C/c1c[nH]c2ccccc12`, the growth inhibition was -4.05% in assay [1]; -21.4% in assay [2]; -7.25% in assay [3]; -11.2% in assay [4]; -3.45% in assay [5]; -37.9% in assay [6].

With `COc1ccc(C(=O)/C=C/c2ccccc2)c(O)c1OC`, the growth inhibition in assay [1] is -7.45%; in assay [2], -1.85%; in assay [3], 8.1%; in assay [4], -0.95%; in assay [5], 9.95%; in assay [6] it was -7.1%.

For `O=C(NN1C(=O)C(Cl)C1c1cccc(O)c1)c1ccccc1O` (stereo not given), the growth inhibition in assay [1] is -47.5%; in assay [2] it was -34%; in assay [3], -32.8%; in assay [4] it was 5.55%; in assay [5], -29.2%; in assay [6] it was -39.1%.
